Assay results taken from PubChem BioAssay.
The source made the active and inactive calls. Unless noted, the rule behind the calls is not given here.

Experiments:
[1] = HepG2 liver cancer cell viability effects, profiling panel, resazurin fluorescence, 24 h, PK04 Diversity Set (AID 1172); conditions: higher = more signal; note: test concentration not given here
[2] = basal S. cerevisiae growth modulation, no modifier, primary screen, OD600, strain BY4716, 24 h, basal condition (AID 1173); conditions: OD600, 24 h, higher = more signal, called active from +8 up or from −8 down
[3] = MM1S myeloma cell viability, profiling panel, resazurin fluorescence, basal, 24 h, PK04 Diversity Set (AID 1174); conditions: higher = more signal, called active from +8 up or from −8 down;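 note: MM1S multiple myeloma cell line; test concentration not given here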
[4] = biological target: Dihydroorotate dehydrogenase (quinone), mitochondrial (Plasmodium falciparum (isolate 3D7)) (UniProt Q08210); test: PfDHODH enzyme inhibitors, primary screen, biochemical, C-terminal His tag, absorbance 600 nm (AID 1175); conditions: DCIP absorbance 600 nm, higher = more signal, called active from +8 up or from −8 down;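 note: recombinant parasite enzyme with a five histidine tag at its C terminus; test concentration not given here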
[5] = P. aeruginosa biofilm formation inhibitors, primary screen, strain PAO1, LB-PBS medium, absorbance 600 nm (AID 1176); note: test concentration not given here; conditions: P. aeruginosa PAO1 growth/biofilm, A600, 12 h; higher = more signal
[6] = S. cerevisiae RM11-1a growth modifiers, primary screen, strain RM11-1a, OD600, basal, 24 h (AID 1177); conditions: OD600, 24 h, higher = more signal, called active from +8 up or from −8 down;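 note: cultures grown under basal conditions with no added stressor; test concentration not given here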
[7] = E. coli acrAB mutant growth effects, primary screen, E. coli filamentation inducers, strain DRC39, OD650, 24 h (AID 1178); conditions: higher = more signal, called active from +8 up or from −8 down;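 note: growth measured as culture turbidity by optical density at 650 nm; test concentration not given here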
[8] = E. coli acrAB mutant growth effects, primary screen, E. coli filamentation inducers, strain DRC39, OD650, 48 h (AID 1179);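 note: screen aims at cell division blockers that make cells filament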; conditions: E. coli DRC39 delta-acrAB growth, higher = more signal, called active from +8 up or from −8 down
[9] = RPMI8226 myeloma cell viability, profiling panel, resazurin fluorescence, basal, 24 h, PK04 Diversity Set (AID 1180); conditions: higher = more signal;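 note: RPMI8826 multiple myeloma cell line at 5000 cells per well; test concentration not given here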
[10] = biological target: E3 ubiquitin-protein ligase XIAP (Homo sapiens) (UniProt P98170); test: XIAP binders, primary screen, biophysical, small-molecule microarray, fluorescence 635 nm (AID 1181); conditions: small-molecule microarray binding, higher = more signal;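 note: score merges 667 nm emission and signal to noise over triplicate slides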
Sequence of E3 ubiquitin-protein ligase XIAP (Homo sapiens) (P98170 whole entry, looked up): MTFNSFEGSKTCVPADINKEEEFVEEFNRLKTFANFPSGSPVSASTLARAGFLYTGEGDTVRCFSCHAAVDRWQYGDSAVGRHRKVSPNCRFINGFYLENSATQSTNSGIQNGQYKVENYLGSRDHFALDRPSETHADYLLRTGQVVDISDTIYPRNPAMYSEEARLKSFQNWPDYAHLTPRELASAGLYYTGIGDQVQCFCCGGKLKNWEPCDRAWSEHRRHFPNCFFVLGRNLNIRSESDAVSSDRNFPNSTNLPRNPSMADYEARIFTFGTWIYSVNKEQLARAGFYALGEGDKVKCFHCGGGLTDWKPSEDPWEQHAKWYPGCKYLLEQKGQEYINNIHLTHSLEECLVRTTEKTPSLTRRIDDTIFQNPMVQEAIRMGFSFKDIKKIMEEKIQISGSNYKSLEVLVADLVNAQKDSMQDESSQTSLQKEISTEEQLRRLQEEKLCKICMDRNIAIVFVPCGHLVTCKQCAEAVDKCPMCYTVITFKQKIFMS

Sequence of Dihydroorotate dehydrogenase (quinone), mitochondrial (Plasmodium falciparum (isolate 3D7)) (Q08210 whole entry, looked up): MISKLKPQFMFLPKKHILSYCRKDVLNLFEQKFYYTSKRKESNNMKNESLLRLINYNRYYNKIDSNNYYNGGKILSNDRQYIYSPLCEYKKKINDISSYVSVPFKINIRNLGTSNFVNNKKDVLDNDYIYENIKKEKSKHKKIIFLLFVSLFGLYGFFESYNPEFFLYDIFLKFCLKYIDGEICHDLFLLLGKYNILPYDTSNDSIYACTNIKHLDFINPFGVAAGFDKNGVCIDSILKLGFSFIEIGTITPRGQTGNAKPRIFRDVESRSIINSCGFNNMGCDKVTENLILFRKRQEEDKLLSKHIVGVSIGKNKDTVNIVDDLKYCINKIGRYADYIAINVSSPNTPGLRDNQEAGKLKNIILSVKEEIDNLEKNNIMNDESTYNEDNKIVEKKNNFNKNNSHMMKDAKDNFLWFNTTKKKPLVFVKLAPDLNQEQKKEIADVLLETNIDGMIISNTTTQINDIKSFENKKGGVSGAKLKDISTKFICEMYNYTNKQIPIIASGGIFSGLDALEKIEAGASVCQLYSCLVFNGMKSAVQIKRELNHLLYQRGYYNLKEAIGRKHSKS

CS(=O)(=O)CCOC(=O)C1=CC(CCCO)=CC(c2cccs2)N(Cc2cccc(OC(F)(F)F)c2)C=C1C(=O)OCCS(C)(=O)=O (stereo not given)
z-score [1]: -0.746 | z-score [2]: -3.44 (inactive) | z-score [3]: -1.21 (inactive) | composite z-score [4]: -0.407 (inactive) | z-score [5]: 1.52 (inactive) | z-score [6]: 0.0788 (inactive) | z-score [7]: 0.596 (inactive) | z-score [8]: -0.0926 (inactive) | z-score [9]: -0.96 | composite z-score [10]: -0.268

O=C1CCCC2OC12C(O)CCc1ccccc1 (stereo not given)
z-score [1]: -1.06 | z-score [2]: -0.372 (inactive) | z-score [3]: -0.397 (inactive) | composite z-score [4]: -0.103 (inactive) | z-score [5]: -0.127 (inactive) | z-score [6]: 0.142 (inactive) | z-score [7]: 0.637 (inactive) | z-score [8]: 0.489 (inactive) | z-score [9]: 0.145 | composite z-score [10]: -0.0238

CCCNC(=O)OC[C@H]1O[C@H](CCON=CC[C@@H]2C=C[C@H](OC(C)=O)[C@@H](COC(C)=O)O2)C=C[C@@H]1Oc1ccc(OC)cc1
z-score [1]: 0.261 | z-score [2]: 1.4 (inactive) | z-score [3]: -0.387 (inactive) | composite z-score [4]: -0.584 (inactive) | z-score [5]: 0.0282 (inactive) | z-score [6]: 0.394 (inactive) | z-score [7]: 0.426 (inactive) | z-score [8]: -0.371 (inactive) | z-score [9]: 0.477 | composite z-score [10]: -0.128

CC(C)c1ccc(NN2C(C(O)c3ccc4c(c3)OCO4)C=CC3C(=O)N(c4ccccc4)C(=O)C32)cc1 (stereo not given)
z-score [1]: -1.13 | z-score [2]: -0.791 (inactive) | z-score [3]: -0.165 (inactive) | composite z-score [4]: -0.0797 (inactive) | z-score [5]: 1.08 (inactive) | z-score [6]: 0.266 (inactive) | z-score [7]: -0.167 (inactive) | z-score [8]: -0.563 (inactive) | z-score [9]: -0.191 | composite z-score [10]: 0.0641

COC(=O)CC=C[C@@H](C)[C@H](OC)c1ccccc1Br
z-score [1]: -0.327 | z-score [2]: -1.15 (inactive) | z-score [3]: -0.397 (inactive) | composite z-score [4]: -2.6 (inactive) | z-score [5]: -0.655 (inactive) | z-score [6]: 0.791 (inactive) | z-score [7]: 0.25 (inactive) | z-score [8]: -0.129 (inactive) | z-score [9]: 0.0866 | composite z-score [10]: -0.241

CCOc1ccc(N2C(=O)/C(=C/C=C/c3ccccc3OC)S(=O)(=O)C2c2cccc([N+](=O)[O-])c2)cc1 (stereo not given)
z-score [1]: 1.28 | z-score [2]: -1.52 (inactive) | z-score [3]: -2.33 (inactive) | composite z-score [4]: -1.74 (inactive) | z-score [5]: 1.07 (inactive) | z-score [6]: -1.44 (inactive) | z-score [7]: 0.777 (inactive) | z-score [8]: 0.765 (inactive) | z-score [9]: -0.548 | composite z-score [10]: 0.0264

CC(C)[C@@H](OCc1ccccc1)[C@H](C)C=NO[C@H](C)c1cn([C@H](CO)Cc2ccccc2)nn1
z-score [1]: -1.01 | z-score [2]: -3.51 (inactive) | z-score [3]: -2.02 (inactive) | composite z-score [4]: -0.926 (inactive) | z-score [5]: -0.324 (inactive) | z-score [6]: -2.3 (inactive) | z-score [7]: -0.0325 (inactive) | z-score [8]: -0.0205 (inactive) | z-score [9]: -1.67 | composite z-score [10]: -0.0287

CC(=O)O[C@H]1C2=C(C(=O)[C@@H]3O[C@@H]31)[C@H]1C(C)O[C@@H]2[C@@]23C(=O)[C@@H]4O[C@@H]4[C@@H](O)C2=CO[C@H](C)[C@@H]13 (stereo not given in full)
z-score [1]: 0.0072 | z-score [2]: 0.174 (inactive) | z-score [3]: -1.01 (inactive) | composite z-score [4]: -0.0495 (inactive) | z-score [5]: -0.0812 (inactive) | z-score [6]: -0.2 (inactive) | z-score [7]: 0.223 (inactive) | z-score [8]: 0.186 (inactive) | z-score [9]: -1.12 | composite z-score [10]: -0.0454

COC(=O)[C@H](C)NC(=O)CCC1CC(OC(=O)NCc2cccc3ccccc23)CC2(CCCC(COC(=O)NCCc3ccc(Cl)cc3)O2)O1 (stereo not given in full)
z-score [1]: 0.788 | z-score [2]: -0.0765 (inactive) | z-score [3]: 0.319 (inactive) | composite z-score [4]: -0.473 (inactive) | z-score [5]: -0.61 (inactive) | z-score [6]: -0.425 (inactive) | z-score [7]: -0.0798 (inactive) | z-score [8]: 0.687 (inactive) | z-score [9]: 0.413 | composite z-score [10]: -0.0718

C=CCC(OC(C)=O)[C@@H]1[C@@H](N(Cc2cc3ccccc3o2)C(=O)Cc2ccc(F)cc2)c2cc(OCCCO)ccc2N1C(=O)Cc1ccc(OC)cc1 (stereo not given in full)
z-score [1]: 0.217 | z-score [2]: -0.449 (inactive) | z-score [3]: 0.301 (inactive) | composite z-score [4]: -1.66 (inactive) | z-score [5]: 0.632 (inactive) | z-score [6]: -0.711 (inactive) | z-score [7]: -0.201 (inactive) | z-score [8]: -0.416 (inactive) | z-score [9]: -0.115 | composite z-score [10]: 0.0769

C[C@H](c1ccccc1)N1C(=O)[C@H]2[C@H]3[C@H](O)[C@H](O)CC(=O)[C@@H]3CC[C@H]2C1=O
z-score [1]: -0.353 | z-score [2]: 0.205 (inactive) | z-score [3]: -0.486 (inactive) | composite z-score [4]: -0.303 (inactive) | z-score [5]: 0.544 (inactive) | z-score [6]: -0.897 (inactive) | z-score [7]: -0.159 (inactive) | z-score [8]: -0.0569 (inactive) | z-score [9]: -0.523 | composite z-score [10]: -0.0826

COC(=O)[C@@H]1CC[C@H](C)[C@@H](c2ccc(C)cc2)N1C(=O)c1ccc(C=NOC(C)CN2CCCCc3nc(C)c(C)cc32)cc1 (stereo not given in full)
z-score [1]: 1.03 | z-score [2]: -0.104 (inactive) | z-score [3]: -0.725 (inactive) | composite z-score [4]: 0.613 (inactive) | z-score [5]: 0.642 (inactive) | z-score [6]: 0.984 (inactive) | z-score [7]: 0.419 (inactive) | z-score [8]: -0.27 (inactive) | z-score [9]: -0.0629 | composite z-score [10]: 0.147

COCCOC(=O)N1C(=O)[C@@]2(c3cc(C#CCNC(N)=O)ccc31)[C@H](c1ccccc1OCCO)N1[C@H](c3ccccc3)[C@H](c3ccccc3)OC(=O)[C@H]1[C@@H]2C(=O)N1CCN(c2ncccn2)CC1
z-score [1]: -0.0783 | z-score [2]: 0.353 (inactive) | z-score [3]: -0.0546 (inactive) | composite z-score [4]: -1.48 (inactive) | z-score [5]: 2.49 (inactive) | z-score [6]: 0.733 (inactive) | z-score [7]: 0.924 (inactive) | z-score [8]: 1.18 (inactive) | z-score [9]: 0.241 | composite z-score [10]: -0.152
